Results taken from PubChem BioAssay (NCATS).
Results filed as inconclusive are left out. The source made the active and inactive calls. Unless noted, the call rests on the fitted dose curve.

Key:
[1] = qHTS for Inhibitors of the Functional Ribonucleoprotein Complex (vRNP) of Lassa (LASV) Arenavirus: LASV Primary Screen - GLuc reporter signal (AID 1347082; calls by dose curve; tested in HEK293 reporter line; further: nearly all actives have a fitted effect of over 60% in size; further: potency means the concentration at half of the fitted maximal effect)
[2] = qHTS for Inhibitors of the Functional Ribonucleoprotein Complex (vRNP) of Lassa (LASV) Arenavirus: Viability assay - alamar blue signal for LASV Primary Screen (AID 1347083; calls by dose curve; tested in HEK293 reporter line; further: nearly all actives have a fitted effect of over 80% in size; further: potency means the concentration at half of the fitted maximal effect)
[3] = qHTS for Inhibitors of the Functional Ribonucleoprotein Complex (vRNP) of Lymphocytic Choriomeningitis Arenaviruses (LCMV): Viability assay - alamar blue signal for LCMV Primary Screen (AID 1347085; calls by dose curve; tested in HEK293 reporter line; further: nearly all actives have a fitted effect of over 80% in size; further: potency means the concentration at half of the fitted maximal effect)
[4] = target: Nucleoprotein (Lymphocytic choriomeningitis virus (strain Armstrong)) (UniProt P09992); assay: qHTS for Inhibitors of the Functional Ribonucleoprotein Complex (vRNP) of Lymphocytic Choriomeningitis Arenaviruses (LCMV): LCMV Primary Screen - GLuc reporter signal (AID 1347086); further: nearly all actives have a fitted effect of over 70% in size; further: potency means the concentration at half of the fitted maximal effect
Nucleoprotein (Lymphocytic choriomeningitis virus (strain Armstrong)), sequence (P09992 whole entry, looked up): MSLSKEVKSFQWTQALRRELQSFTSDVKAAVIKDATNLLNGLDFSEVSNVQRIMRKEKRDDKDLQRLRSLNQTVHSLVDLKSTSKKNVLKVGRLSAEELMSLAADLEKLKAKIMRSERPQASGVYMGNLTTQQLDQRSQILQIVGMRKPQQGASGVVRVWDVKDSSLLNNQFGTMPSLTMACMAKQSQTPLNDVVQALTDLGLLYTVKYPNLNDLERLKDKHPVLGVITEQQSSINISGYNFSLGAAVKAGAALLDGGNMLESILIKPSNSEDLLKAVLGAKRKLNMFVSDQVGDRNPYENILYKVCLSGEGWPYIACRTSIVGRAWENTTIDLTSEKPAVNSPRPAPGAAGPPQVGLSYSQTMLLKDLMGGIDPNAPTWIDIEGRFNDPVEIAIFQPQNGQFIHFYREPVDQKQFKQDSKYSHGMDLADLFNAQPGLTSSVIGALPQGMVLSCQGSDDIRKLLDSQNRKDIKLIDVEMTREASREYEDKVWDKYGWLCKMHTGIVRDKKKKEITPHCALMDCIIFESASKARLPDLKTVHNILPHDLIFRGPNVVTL

[5] = test system: Zika virus NS2B-NS3 protease; assay: Primary screen GU AMC qHTS for Zika virus inhibitors (AID 1347154; active means well fitted inhibition curve with a large enough effect; further: nearly all actives have a fitted effect of over 70% in size)
Method in brief: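 Unlinked Zika NS2B hydrophilic domain–NS3 protease complex at 25 nM in 10 mM Tris-HCl pH 8.0, 0.01% Tween 20, with an AMC peptide substrate. Fluorescence change (340/450 nm) over 15 min at room temperature, normalized to controls, fitted to 4-parameter Hill.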

[6] = Primary qHTS for inhibitors of SARS-S pseudo-typed particle cell entry (AID 1479145); further: series mostly up to about 57 µM; nearly all actives have a fitted effect of over 45% in size
[7] = Primary qHTS for Huh7 cytotoxicity: counterscreen for inhibitors of MERS-S pseudotyped particle cell entry (AID 1479147); conditions: outcome: dose series up to 57.1 µM unless noted
[8] = Primary qHTS for inhibitors of MERS-S pseudo-typed particle cell entry (AID 1479149); further: nearly all actives have a fitted effect of over 60% in size
[9] = Primary qHTS for Vero E6 cytotoxicity: counterscreen for inhibitors of SARS-S pseudo-typed particle cell entry (AID 1479150); conditions: outcome: dose series up to 57.1 µM unless noted
[10] = Cytotoxicity counterscreen for inhibitors of SARS-CoV-2 cell entry (AID 1645845); further: series mostly up to about 57 µM; nearly all actives have a fitted effect of over 50% in size
Method in brief: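 Counterscreen run in the same HEK293-ACE2 line as the pseudotyped-particle entry assay, without particles. Viability after 48 h at 37 C was read as ATP luminescence, scaled between cell-containing and cell-free wells.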

Measured: Potency

Nc1nc(N)c2[nH]cnc2n1
inactive: [1] | [2] | [3] | [4]

C=C(C)C(O)Cc1c(OC)ccc(C(=O)/C=C/c2ccc(O)cc2)c1O (centres undefined)
inactive: [1] | [2] | [3] | [4]

O=C1Nc2ccccc2C(=O)N2CCC[C@@H]12
inactive: [1] | [2] | [3] | [4]

N[C@H](CSSC[C@@H](N)C(=O)O)C(=O)O
inactive: [1] | [2] | [3] | [4]

C/C(=C/C=C/[C@@H](C)C(=O)O)[C@H]1CN[C@H](C(=O)O)[C@H]1CC(=O)O
inactive: [1] | [2] | [3] | [4]

N=C1SC(=Cc2ccc(-c3ccc4c(c3)C(=O)NC4=O)o2)C(=O)N1c1ccc(Br)cc1
inactive: [1] | [2] | [3] | [4]

S=C(NCc1ccccc1)NCc1ccccc1
inactive: [1] | [2] | [3] | [4]

CC1(C)CC(=O)CC(C)(C)N1
inactive: [1] | [2] | [3] | [4]

COc1ccc2c3c([nH]c2c1)C(C)NCC3 (centres undefined)
inactive: [1] | [2] | [3] | [4]

COC(=O)C=CC(=O)OC
active: [1] 6.11 µM | [2] 4.85 µM | [3] 3.06 µM | [4] 4.85 µM

CC12CCC(=O)C=C1C(F)CC1C2C(O)CC2(C)C1CCC2(O)C(=O)CO (centres undefined)
inactive: [1] | [2] | [3] | [4]

CC(C)CCCC(C)CCO (centres undefined)
inactive: [1] | [2] | [3] | [4]

C[C@@H]1OC(=O)[C@H]2C[C@H]3CCCC[C@@H]3[C@@H](/C=C/[C@H]3CCC[C@H](C)N3C)[C@@H]12
inactive: [1] | [2] | [3] | [4] | [5]

C=C(C=O)C[C@@H]1C[C@H](O)C2OC3C[C@]4(C)OC5/C=C\CC6OC7C(CC=CCC6OC5CCCC4OC3CC2O1)OC1CC2OC3CC(=O)OC3C[C@@H](C)C[C@@]2(C)OC1C[C@@H]7C (some centres undefined)
inactive: [1] | [2] | [3] | [4]

CNCC(N)C(=O)O (centres undefined)
inactive: [1] | [2] | [3] | [4] | [5]

CC[C@H](C)/C=C(C)/C=C/C1=CC2=CC(=O)[C@]3(C)OC(=O)[C@@H](C(C)=O)[C@@H]3C2=CO1
inactive: [1] | [2] | [3] | [4]

CCCCCC(=O)OCC
inactive: [1] | [2] | [3] | [4]

COc1cc2c(c(OC)c1OC)-c1c(cc3c(c1OC)OCO3)C[C@H](C)[C@@](C)(O)C2
not listed: [5]
inactive: all other assays above
